# Whole data set: some 33,000 sequences, median “E-score (-0.5 to 0.5)” near -0.035, cut for the highest 2% near 0.34. Only a selection was taken, and the highest values are over-represented in it overall.
# Molecular target: T1, Mot3 (UniProt P54785)
# T1 sequence: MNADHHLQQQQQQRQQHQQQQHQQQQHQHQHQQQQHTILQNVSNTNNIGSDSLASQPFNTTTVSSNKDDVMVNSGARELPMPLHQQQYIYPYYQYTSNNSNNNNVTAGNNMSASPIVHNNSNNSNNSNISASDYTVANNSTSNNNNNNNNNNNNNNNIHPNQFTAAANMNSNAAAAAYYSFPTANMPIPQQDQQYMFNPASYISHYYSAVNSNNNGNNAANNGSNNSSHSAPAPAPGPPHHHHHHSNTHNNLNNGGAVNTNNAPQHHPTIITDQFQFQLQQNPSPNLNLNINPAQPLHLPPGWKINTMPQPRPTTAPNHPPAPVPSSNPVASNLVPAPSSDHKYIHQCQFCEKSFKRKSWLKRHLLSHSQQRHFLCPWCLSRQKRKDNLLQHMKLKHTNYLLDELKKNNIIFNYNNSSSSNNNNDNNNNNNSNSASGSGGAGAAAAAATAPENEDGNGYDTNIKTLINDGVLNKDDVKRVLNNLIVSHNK
# Assay: PBM E-score (8-mer binding enrichment) (E-score (-0.5 to 0.5)); higher = stronger / more preferred TF binding
# Conditions: protein concentration: 200 nM; construct: GST-full length
# Experimental: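 Universal 'all 10-mer' protein binding microarrays (Agilent AMADID 015681) probed with GST-tagged S. cerevisiae TFs (full-length or DBD) made by in vitro transcription/translation (PURExpress), about 100-200 nM. Bound TF was detected with fluorescent anti-GST. Each ungapped 8-mer (which stands for itself and its reverse complement) is scored by the PBM enrichment score (E-score), a modified Wilcoxon-Mann-Whitney statistic from -0.5 to +0.5, computed with the Universal PBM Analysis Suite. Scale: above 0.35 generally sequence-specific binding.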
row,Sequence,PBM E-score
1,CATAGCGC,0.0893
2,CCAGGCCA,-0.29
3,CTTCCTGC,-0.0264
4,ACTTTCCG,-0.182
5,ATGCCCCC,-0.266
6,CTCAGGAA,0.335
7,GAAAAGCC,-0.338
8,GGGGGGAA,-0.375
9,AATGCCGA,-0.249
10,CCAGACGG,-0.383
11,ACGTAGGA,0.184
12,AAGCTATA,-0.00123
13,AAGTTCCC,-0.309
14,TCGAGGCA,0.346
15,AGACATGG,0.139
16,ATTAGGCG,-0.0797
17,CGGGAACA,0.147
18,CCGTGTAA,0.403
19,GGTACACA,0.271
20,ACGCATCG,-0.0642
21,CCCGCTTC,-0.191
22,AGGGTCCG,-0.269
23,GGTCCTTA,-0.152
24,TACTGAAA,0.037
25,GGCACGCA,0.348

row,Sequence,PBM E-score
1,AACACACT,0.22
2,ATTCCTGA,0.136
3,ATTTTCAA,0.12
4,CTTTTCCC,-0.0316
5,GAGGAAAC,-0.027
6,TGAGGCAA,0.389
7,CTACAGGA,0.242
8,ATGTACAT,0.378
9,CGGAAAAC,0.0409
10,AACCTTCA,0.215
11,CAGGTACG,0.409
12,ATTGTGTG,0.0589
13,AAAGGCGC,0.371
14,CCGGAAAG,-0.215
15,GGGTAATA,0.17
16,TCCGTTCA,-0.194
17,TCTACACA,0.361
18,TACGAACA,0.18
19,TAAAGGCA,0.481
20,AGGCACTA,0.484
21,GGTACTCA,0.0108
22,AGAGGCCA,-0.274
23,CAGCTCTA,-0.168
24,AGCAGGAG,-0.0982
25,CGCTCATA,-0.225

row,Sequence,PBM E-score
1,AGGAACAT,0.422
2,TAATTATA,0.206
3,GGGCAACC,-0.175
4,GTTACAAA,0.223
5,GACTGGAA,-0.213
6,ATATACGA,0.14
7,ATGCACAT,0.207
8,AGGCACTC,0.481
9,GCGCGTAC,0.117
10,CGAAAAAG,0.142
11,GTTAGGGA,-0.113
12,ACAGCCCA,-0.0365
13,TACACGGA,0.357
14,AATTGCCG,-0.145
15,ACGCCCTG,-0.0695
16,CTATGTAA,0.41
17,TATGTAAA,0.434
18,CTAGGCGC,0.041
19,ACTGAGAG,-0.0806
20,ACGTTAAC,0.25
21,GCTTAACA,0.229
22,GACTAAAC,0.0174
23,ATTACACA,0.438
24,TCGCGTAA,0.374
25,CCATCTAG,-0.0951

row,Sequence,PBM E-score
1,ACACGGTG,0.335
2,GATGTTAA,0.268
3,AAAGGCAA,0.486
4,AGTGTCTA,0.0204
5,ACCTGAAC,0.0861
6,CGAAGGAA,0.39
7,GCGTGGAA,-0.104
8,CGCGTTAA,0.368
9,GAATACTC,-0.0747
10,AGGAAACG,0.339
11,CTACTGTC,-0.103
12,AAGGTCCC,-0.184
13,GATAGGCC,0.0586
14,TGCAGCCA,-0.192
15,CGCAGGTC,0.0458
16,CTTGCATC,-0.16
17,GGCCGAAA,-0.186
18,ACACCTAA,0.168
19,TTACAGAA,0.106
20,AAATGCGG,-0.0946
21,AACAGGCG,0.167
22,ACACAACA,0.307
23,GTTTCCTA,0.411
24,ATCAGCTG,-0.0375
25,AGGGAAAT,-0.0244

row,Sequence,PBM E-score
1,ACAGACTG,-0.0643
2,AAATTACG,0.249
3,AGACAGAT,-0.0373
4,ACATGTCG,0.246
5,CCATCTGC,-0.272
6,CATGTGTA,0.331
7,ACCCGCAA,-0.0644
8,AGAAGGTC,-0.0584
9,AATTTCCT,0.364
10,AAAGGTTC,0.12
11,AGGTACAG,0.332
12,CGGCACCG,-0.0283
13,AGACTGTA,-0.109
14,CTGTTAAA,0.238
15,CCCAACGA,-0.0748
16,CAGGAAAG,0.432
17,GAAGGTGC,0.136
18,AGGCACAA,0.489
19,ATGTAAGG,0.298
20,GGTTAAAA,0.194
21,GATAGGGA,-0.155
22,CTAGGAAA,0.246
23,AATGAGGT,-0.0627
24,AAGGTGGC,-0.095
25,CTGCAAGA,0.0551

row,Sequence,PBM E-score
1,CCATGATC,-0.251
2,CTCGTGTA,0.353
3,CAGACATG,0.106
4,AACCTGCA,0.0857
5,GTACAGGA,0.343
6,AAGCACGG,0.0983
7,CGTTCCTC,0.167
8,TCATGTAA,0.414
9,CAGCAACC,-0.184
10,AAGGCAAG,0.485
11,ATACACAC,0.326
12,AGCACGTA,0.136
13,CAGGAACC,0.46
14,GCCGTGTA,0.349
15,TATTTAGA,0.184
16,GGCCTCAA,0.00845
17,CGGGGACC,-0.0971
18,CGTGTAGA,0.414
19,CTGCCTTA,0.059
20,GGTAGGAA,0.313
21,GAAACTCA,-0.0953
22,GGTGTAAA,0.297
23,CCAGGCCC,-0.101
24,CGGTGTAC,0.0428
25,TATGTAGA,0.333

row,Sequence,PBM E-score
1,AGAAGGCG,0.27
2,ATGCGCTG,-0.00636
3,TAAACATA,0.284
4,GAAATGTA,0.0874
5,TCAGACCA,-0.201
6,AGGTACTG,0.258
7,AGTACATG,0.289
8,TACCTAGA,0.252
9,GAGTCGAA,-0.0456
10,GACCTTCA,-0.083
11,ATGCAGGG,-0.153
12,GTGTGTAA,0.394
13,ACGTAATC,0.29
14,GGACACCA,-0.23
15,GGGCGTGA,-0.066
16,TAATTACA,0.372
17,ATGAACGC,0.145
18,ATCAGGTA,0.256
19,ATCGGACA,-0.0499
20,ACACTACC,-0.089
21,CAAGGACC,0.0666
22,CCCCTACA,0.0392
23,ACCATTAC,0.168
24,CCGTGTCG,0.126
